A number with no mark means an inactive call.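 How the source made its calls: active = MAPPIT score above the 99th percentile of random reference set scores in the same batch; inactive = at or below it.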
How the values were obtained:
Experiment in all cases: MAPPIT interaction score (arbitrary units); higher = stronger binary interaction signal, active = hit call of the paper
CG14818 = conditions: MAPPIT configuration: N-N; pair source set: screen_2
Tm1 = conditions: MAPPIT configuration: N-N; pair source set: screen_1
dgrn = conditions: MAPPIT configuration: N-N; pair source set: screen_1
CG14563 = conditions: pair source set: RRS
CG17162 = conditions: MAPPIT configuration: N-C; pair source set: screen_3
Dlc90F = conditions: MAPPIT configuration: N-N; pair source set: Lit-BS-16
CG14764 = conditions: MAPPIT configuration: N-N; pair source set: Curagen_low_conf
CG6933 = conditions: MAPPIT configuration: N-N; pair source set: Lit-BS-16
CG14074 = conditions: MAPPIT configuration: N-N; pair source set: screen_2
Su(var)2-10 = conditions: MAPPIT configuration: N-C; pair source set: screen_3
TrxT = conditions: MAPPIT configuration: N-N; pair source set: screen_2
CG15211 = conditions: MAPPIT configuration: N-N; pair source set: screen_2
ReepB = conditions: MAPPIT configuration: N-C; pair source set: screen_3
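Further: HEK293T cells with Epo stimulation, STAT-responsive firefly luciferase reporter, fold induction versus unstimulated cells divided by the larger fold induction of two negative controls lacking either bait or prey.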

B1: CG10681 (protein)
chain: MSHLGLADVHQSEDATPDLESFTGFGNSAAEAFIQSLAGMVNQGDVETMIRAQKQMLQRFEKTNEMLLNCNALSQSRLKSASEDFKRHVKCLSEMKKDLDYIFRKIRIIKQKLQSQFPAIYAEVQPQRSSLAEEAEDDTEAQAKKTAETPAPAAAKPVLSTKKSAATIEYVQMEEAVDNGTVEIENELIKRVCSVETANPNDSSDCTSEDTG
CG14818
  MAPPIT interaction score: 5 (active)
Tm1
  MAPPIT interaction score: 2.36
dgrn
  MAPPIT interaction score: 0.165

B2: Mettl2 (protein)
chain: MLTTSSSTMLGKYGWQILRRLASKSWEHTRQRKKPSGAGSRVLTDAREVFEFNAWDHVQWDEEQELAAKAAVAKNSTSKMEAEQKERFQTDAPKFWDSFYGIHDNRFFKDRHWLFTEFPELAPLAADSAVLQPRSIFELGCGVGNTILPLLQYSSEPQLKVFGCDFSARAIEILRSQRQFDEKRCEVFVMDATLDHWQVPFEENSQDIIVMIFVLSAIEPKKMQRVLDNCYRYLRPGGLLLFRDYGRYDLAQLRFKSGKCMEDNFYVRGDGTMVYFFTEEELRGMMTQAGLQEEQLIVDRRLQVNRCRGLKMYRVWIQTKFRKPL
CG14563; MAPPIT configuration: N-C
  MAPPIT interaction score: 0.238
CG14563; MAPPIT configuration: N-N
  MAPPIT interaction score: -0.0268
CG17162
  MAPPIT interaction score: 1.73
Dlc90F
  MAPPIT interaction score: 0.581

B3: cad (protein)
chain: MVSHYYNTLPYTQKHSAANLAYASAAGQPWNWTPNYHHTPPNHQFLGDVDSSHAAHHAAAAHQMYYNSHHMFHSAAAASAGEWHSPASSTADNFVQNVPTSAHQLMQQHHHHHAHASSSSASSGSSSSGGAPGAPQLNETNSSIGVGGAGGGGGVGGATDGGPGSAPPNHQQHIAEGLPSPPITVSGSEISSPGAPTSASSPHHHLAHHLSAVANNNNNNNNNNNSPSTHNNNNNNNSVSNNNRTSPSKPPYFDWMKKPAYPAQPQPGKTRTKDKYRVVYTDFQRLELEKEYCTSRYITIRRKSELAQTLSLSERQVKIWFQNRRAKERKQNKKGSDPNVMGVGVQHADYSQLLDAKAKLEPGLHLSHSLAHSMNPMAAMNIPAMRLHPHLAAHSHSLAAVAAHSHQLQQQHSAQMSAAAAVGTLSM
CG14764
  MAPPIT interaction score: -0.0445
CG6933
  MAPPIT interaction score: -0.219

B4: z (protein)
chain: MSAQGEGGGAGGSGGGGAGSDGGGNAGQSSTGSGTVAVTNGGNSSAKNQLPLTPRFTAEEKEVLYTLFHLHEEVIDIKHRKKQRNKYSVRETWDKIVKDFNSHPHVSAMRNIKQIQKFWLNSRLRKQYPYRDGSSSNLSSGSAKISSVSVSVASAVPQQQQQQHHQQHDSVKVEPEYQISPDASEHNPQADTFDEIEMDANDVSEIDEDPMEQQQQQQQEAQAQAQAQAQAQAQVQSAAAEMQKMQQVNAVAAAAAANATMINTHQINVDQISAEKLTLNDLLHFKTARPREEIILIKHPEATATQIHTIPTQAQQHPMATITAGGYNQQIISEIKPQQITLAQYQAQQQQQAQAQAQAQAQAQAQAQAQAQAQAQAQQLAQQQLAAAQHQQLAAAVQVHHQQQQQQQAAVAVQQQQAAAAAAVKMQLTAATPTFTFSALPTVTAATTVPAAVPVPVATASSGSANSVAVNTSTASSVSINNTSLGGGGGNGATNSSATAADSFEERMNYFKIREAELRCKEQQLATEAKRIELNKAQDELKYMKEVHRLRVEELTMKIRILQKEEEQLRKCSTS
CG14074
  MAPPIT interaction score: -0.404
Su(var)2-10
  MAPPIT interaction score: 1.09
TrxT
  MAPPIT interaction score: -0.122

B5: GluProRS (protein)
chain: MSIKLKANLNNPPISGLATAHLINGTVPVEIVWSKEETSLQFPDNRLLVCHSNNDVLRALARAAPDYKLYGETAIERTQIDHWLSFSLTCEDDISWALSFLDKSIAPVTYLVANKLTIADFALFNEMHSRYEFLAAKGIPQHVQRWYDLITAQPLIQKVLQSLPEDAKVKRSPQSSKEQTPAKTGERKQEGKFVDLPGAEMGKVVVRFPPEASGYLHIGHAKAALLNQYYALAFQGTLIMRFDDTNPAKETVEFENVILGDLEQLQIKPDVFTHTSNYFDLMLDYCVRLIKESKAYVDDTPPEQMKLEREQRVESANRSNSVEKNLSLWEEMVKGSEKGQKYCVRAKIDMSSPNGCMRDPTIYRCKNEPHPRTGTKYKVYPTYDFACPIVDAIENVTHTLRTTEYHDRDDQFYWFIDALKLRKPYIWSYSRLNMTNTVLSKRKLTWFVDSGLVDGWDDPRFPTVRGIIRRGMTVEGLKEFIIAQGSSKSVVFMNWDKIWAFNKKVIDPIAPRYTALEKEKRVIVNVAGAKVERIQVSVHPKDESLGKKTVLLGPRIYIDYVDAEALKEGENATFINWGNILIRKVNKDASGNITSVDAALNLENKDFKKTLKLTWLAVEDDPSAYPPTFCVYFDNIISKAVLGKDEDFKQFIGHKTRDEVPMLGDPELKKCKKGDIIQLQRRGFFKVDVAYAPPSGYTNVPSPIVLFSIPDGHTKDVPTSGLKVNAPDAKATKKASSPVSSSGQASELDSQISQQGDLVRDLKSKKAAKDQIDVAVKKLLALKADYKSATGKDWKPGQTSASSAPVPAASSSSANDAVSVNASIVKQGDLVRDLKGKKASKPEIDAAVKTLLELKAQYKTLTGQDWKPGTVPTTAAPSASAAPSVGVNDSVAQILSQITAQGDKVRELKSAKADKATVDAAVKTLLSLKADYKAATGSDWKPGTTAPAPAAAPVKVKQEKNPDPASVLTVNTLLNKIAQQGDKIRQLKSAKSEKSLVEAEVKLLLALKTDYKSLTGQEWKPGTVAPAPTTVNVIDLTGGDSGSDVGSVLSKIQAQGDKIRKLKSEKAAKNVIDPEVKTLLALKGEYKTLSGKDWTPDAKSEPAVVKKEASPVSMASPAKDELTQEINAQGEKVRAAKGNKAAKEVIDAEVAKLLALKAKYKEVTGTDFPVAGRGGGGGGGSAKKAPKEAQPKPAKPVKKEPAADASGAVKKQTRLGLEATKEDNLPDWYSQVITKGEMIEYYDVSGCYILRQWSFAIWKAIKTWFDAEITRMGVKECYFPIFVSKAVLEKEKTHIADFAPEVAWVTKSGDSDLAEPIAVRPTSETVMYPAYAKWVQSYRDLPIRLNQWNNVVRWEFKQPTPFLRTREFLWQEGHTAFADKEEAAKEVLDILDLYALVYTHLLAIPVVKGRKTEKEKFAGGDYTTTVEAFISASGRAIQGATSHHLGQNFSKMFEIVYEDPETQQKKYVYQNSWGITTRTIGVMIMVHADNQGLVLPPHVACIQAIVVPCGITVNTKDDERAQLLDACKALEKRLVGGGVRCEGDYRDNYSPGWKFNHWELKGVPLRLEVGPKDLKAQQLVAVRRDTVEKITIPLADVEKKIPALLETIHESMLNKAQEDMTSHTKKVTNWTDFCGFLEQKNILLAPFCGEISCEDKIKADSARGEEAEPGAPAMGAKSLCIPFDQPAPIAASDKCINPSCTNKPKFYTLFGRSY
CG15211
  MAPPIT interaction score: 0.0202
ReepB
  MAPPIT interaction score: 1.56

From the supplement of paper PMC10105736
